Only some compounds are listed: those with a hit (about 5% of all), similar ones and a draw of the others.
CHT allo act: human CHT allosteric activation. Q9GZV3. CHT-expressing cells, membrane potential dye, choline EC20; hits give high values; LV-AA mutant CHT in HEK293 cells. B-score at 10 µM. actives 0.49% (n = 310,000). AID 488977;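 active = initial fluorescence not abnormally high and integrated response B-score, plate-corrected, over 3 SD above library mean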
PREPL inh: human PREPL enzyme inhibition | actives 0.68% (n = 320,000) | Q4J6C6 | inhibition, % at 5.96 µM | AID 2751 | recombinant PREPL, fluorescence polarization activity-based probe; in the data active = inhibition above about 43%
ALR H2O2 inh: human ALR oxidase inhibition via reduced H2O2; P55789; purified ALR, DTT oxidation, H2O2 HRP-luminol luminescence; inhibition, % (concentration not given with the values); actives 3.8% (n = 290,000); AID 485317;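 active = mean replicate inhibition above about 79%, with every replicate also reaching it, limit read from the data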
Target sequence (P55789 whole entry, looked up): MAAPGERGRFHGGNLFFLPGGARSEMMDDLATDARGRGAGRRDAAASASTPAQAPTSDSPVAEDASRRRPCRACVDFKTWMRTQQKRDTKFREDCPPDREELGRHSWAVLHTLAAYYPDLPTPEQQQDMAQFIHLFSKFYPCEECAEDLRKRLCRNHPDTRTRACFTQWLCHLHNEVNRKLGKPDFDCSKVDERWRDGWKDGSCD
CHT block: inhibits the human high affinity choline transporter. B-score at 10 µM. Q9GZV3. actives 0.86% (n = 310,000). CHT-expressing cells, membrane potential dye, choline response; hits give low values;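 active = B-score over 3 SD under the library average, and starting fluorescence ratio not unusually high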;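 also: choline stimulus applied at its EC90 after an EC20 pre-addition; B-score computed on integrated fluorescence ratio after choline addition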
AI-2 QS mod: modulators of Vibrio harveyi AI-2 quorum sensing system | Vibrio harveyi JMH597 AI-2 luminescence/OD600 ratio, 9 h; hits give low values; strain lacks LuxN and CqsS sensors; 0 = neutral-control median | actives 0.4% (n = 300,000) | AID 2094 | activity change, % at 7.5 µM; in the data active = activity change below about -75%, passing the limit was not always enough;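 also: luminescence divided by OD600 gain over 9 h not by final OD600 alone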
CHT act confirm: human CHT activation, confirmatory screen. shares compounds with CHT allo act. CHT-expressing cells, membrane potential dye fluorescence (FDSS); % of choline EC20–EC90 response window; HEK293 expressing CHT LV-AA mutant; choline added at its EC20. activation, % at 10 µM. actives 91% (n = 2,500). AID 504833;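 active = primary screen active, with duplicate mean activation above negative control mean plus 3 SD, cut at about 11% in these data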
HEK293 MP dye: activity in parental HEK293 cells lacking CHT; AID 623908; actives 62% (n = 2,500); shares compounds with CHT allo act; ratio readout change at 10 µM, hits read low; membrane potential dye fluorescence (FDSS); measured after EC20 choline addition;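 active = duplicate-averaged ratio beyond 3 SD from buffer wells, up or down, though filed actives are nearly all decreases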
Large screens that a line does not name were inactive (follow-up assays come after a bar, where shown).

CCN(CC)S(=O)(=O)c1ccc(N2CCOCC2)c(NC(=O)CC23CC4CC(CC(Br)(C4)C2)C3)c1	none
CCOC(=O)c1ccc2c(c1)[n+](CC)c(C)n2-c1ccccc1	none
CCOC(=O)C1(Cc2cccc(OC)c2)CCN(Cc2cccc3cnccc23)CC1	none | CHT act confirm 22 | HEK293 MP dye inactive
Cc1cc(N2CCN(C(=O)Nc3ccccc3C#N)CC2)c2ccccc2n1	none (no result: PREPL inh) | CHT act confirm 56 | HEK293 MP dye -82
O=C(NC1(C(F)(F)F)Oc2ccccc2O1)N1CCCC1	CHT allo act 6.62 (no result: ALR H2O2 inh) | CHT act confirm inactive | HEK293 MP dye inactive
COc1ccc(/C(C)=N/NC(=O)c2ccccc2N)cc1	none
CCOC(=O)C1(S(=O)(=O)c2ccc(Cl)cc2)CCN(Cc2ccc(C)cc2)CC1	none
O=C(c1ccccc1)N1CCN(C2c3cccc4cccc(c34)C2NS(=O)(=O)c2ccccc2)CC1 (stereo unspecified)	none
O=C(c1cc(F)ccc1F)C1CCCN(C(=O)CCCN2CCCCC2=O)C1 (stereo unspecified)	none
Cc1cccc(-c2nc(CS(=O)CC(=O)NCc3cccs3)c(C)o2)c1 (stereo unspecified)	none (no result: ALR H2O2 inh)
CCCCOc1ccc(NC(=O)CN2CCN(Cc3ccccc3)CC2)cc1	none
COc1ccc(C(=O)C[n+]2ccccc2/C=N/O)cc1	none | CHT act confirm 19 | HEK293 MP dye -25
Cn1c2ccc(F)cc2c2ncn(CCCN(CCO)CCO)c(=O)c21	none | CHT act confirm 50 | HEK293 MP dye -41
O=C(CN1C(=O)CSC1=O)N1CCCCC1	none
CCOC(=O)C1CCCN(c2c(NCCC(C)C)c(=O)c2=O)C1 (stereo unspecified)	none
FC(F)Sc1ccc(-n2cc(-c3ccccc3)[n+]3c2CCC3)cc1	none | CHT act confirm 21 | HEK293 MP dye -40
CCOC(=O)c1c(C)n(-c2ccccc2)c2ccc(OCCN(C)C)cc12	none | CHT act confirm 31 | HEK293 MP dye inactive
CCOC(=O)c1ccc(NC(=O)CCC(=O)NCc2ccco2)cc1	none
Cc1ccccc1C(=O)NC(=S)Nc1ccccc1C(=O)O	none
Cc1cc[n+]2cc(-c3cccc([N+](=O)[O-])c3)c(-c3cccc([N+](=O)[O-])c3)cc2c1	CHT allo act 7 | CHT act confirm 65 | HEK293 MP dye -84
CCN1C(=NCc2ccccc2)N[C@@H](c2ccccc2)[C@H](C(=O)OC)[C@H]1C	CHT allo act 6.9 | CHT act confirm 12 | HEK293 MP dye inactive
c1ccc(CN2CCN(CCCNc3ccc4nnc(-c5ccccc5)n4n3)CC2)cc1	CHT allo act 7.8 | CHT act confirm 54 | HEK293 MP dye -48
CC(NC(=O)C1CCCN1S(=O)(=O)c1cccc2nsnc12)c1ccccc1 (stereo unspecified)	none
CC[C@@]1(C(=O)OC)N[C@H](CN(C)S(=O)(=O)c2ccc(OC)cc2)[C@@H]2C(=O)N(C)C(=O)[C@@H]21	none (no result: CHT allo act, ALR H2O2 inh, CHT block, AI-2 QS mod)
COc1cccc(-c2cc(C(=O)N3CCN(S(=O)(=O)c4ccc(Br)cc4)CC3)[nH]n2)c1	none
CCN(CC)c1nc(N)c2c(N)nc3c(c2c1C#N)CC(c1ccccc1)O3 (stereo unspecified)	CHT allo act 6.5 | CHT act confirm 26 | HEK293 MP dye inactive
CC(=O)COc1c(-c2ccco2)oc2ccccc2c1=O	none (no result: PREPL inh)
Cc1nnc(C)n1/N=C/c1cc2ccccc2nc1Cl	CHT allo act 8.6 | CHT act confirm 51 | HEK293 MP dye -55
Cc1cc(C)n2nc(C(=O)N/N=C/c3ccc(O)cc3)nc2n1	CHT allo act 6.5, ALR H2O2 inh 99 | CHT act confirm 30 | HEK293 MP dye -24
COc1ccccc1CNC(=O)COC(=O)c1ccc2c(=O)n3c(nc2c1)CCCCC3	none (no result: CHT allo act, ALR H2O2 inh, CHT block, AI-2 QS mod)
CC(C)CC(COCc1ccc([N+](=O)[O-])cc1)N1CCN(C(=O)c2ccc(C(F)(F)F)cc2)CCC1=O (stereo unspecified)	none | CHT act confirm 29 | HEK293 MP dye inactive
CCNc1nc(Cl)nc(NNC(=O)C(C)Oc2ccccc2)n1 (stereo unspecified)	none (no result: ALR H2O2 inh)
CC(C)(CN1CCN(Cc2ccccc2)CC1)NS(=O)(=O)c1ccc(Cl)cc1	CHT allo act 9 | CHT act confirm 21 | HEK293 MP dye inactive
N=C1C(c2ccc(Br)cc2)=C(O)C2CCc3ccccc3N12 (stereo unspecified)	CHT allo act 12.9 (no result: AI-2 QS mod) | CHT act confirm 55.0 | HEK293 MP dye -66.6
CCOC(=O)C1CCN(C(=O)CCc2nnc3ccc(N4CCN(C)CC4)nn23)CC1	CHT allo act 8.1 | CHT act confirm 73 | HEK293 MP dye -72
Cc1nc2ccc(Br)cc2c2c1CC(CO)O2 (stereo unspecified)	CHT allo act 6.9 | CHT act confirm 53 | HEK293 MP dye -53
COc1ccc(-c2cn(-c3ccc(SC(F)F)cc3)c3[n+]2CCC3)cc1OC	CHT allo act 6.3 | CHT act confirm 32 | HEK293 MP dye -39
CCCCn1cnc2cc(NCc3ccncc3)ccc21	none | CHT act confirm 43 | HEK293 MP dye -43
c1cc(-c2nnc(-c3ccncc3)o2)ccn1	CHT allo act 8.74 | CHT act confirm 76.9 | HEK293 MP dye -59.5
CN(C)CCSc1nnc2sc3ccccc3n12	CHT allo act 6.6 | CHT act confirm 58 | HEK293 MP dye -55
CN1CCc2nc3sc(C(=O)C45CC6CC(CC(C6)C4)C5)c(N)c3cc2C1	none (no result: AI-2 QS mod)
O=C(OCC(=O)N(CCc1ccccc1)Cc1ccccc1)c1ccccc1O	CHT allo act 6.52, ALR H2O2 inh inconclusive | CHT act confirm 38.1 | HEK293 MP dye inactive
CN1c2ccccc2C(C)(C)C12C=Nc1c(ccc3ccccc13)O2 (stereo unspecified)	none
COc1ccc(N(CC(=O)NCCSCc2ccco2)S(=O)(=O)c2ccccc2)cc1Cl	none
COc1ccc(CN2C(=O)[C@@H]3C(c4ccccc4Cl)=NO[C@@H]3C2=O)cc1	none (no result: ALR H2O2 inh) | CHT act confirm 17 | HEK293 MP dye inactive
N=c1c2c(n(Cc3ccc(Cl)cc3)c3c1CCC3)CCC2	CHT allo act 8.1 | CHT act confirm 51 | HEK293 MP dye -42
CN(C)Cc1c(O)ccc2occ(C(=O)c3ccc(F)cc3)c12	none (no result: AI-2 QS mod)
Cc1ccc(S(=O)(=O)N(C)C)cc1NC(=O)CN1C(=O)NC2(CCCc3ccccc32)C1=O (stereo unspecified)	none
COc1ccc(-n2c(-c3ccc(Br)cc3)c[n+]3c2CCc2ccccc2-3)cc1	none | CHT act confirm 90.7 | HEK293 MP dye -29.4
Cc1ccc(SCC(=O)N(C)C2CCS(=O)(=O)C2)cc1 (stereo unspecified)	none
COc1ccc(NS(=O)(=O)c2ccc3c(c2)N(C(C)=O)CCO3)cc1	none
CCN1CCC2(CC1)C(C#N)=C(N)Oc1c2sc2nc(C)cc(C)c12	CHT allo act 6.7 | CHT act confirm 39 | HEK293 MP dye inactive
Fc1ccc(Nc2ccnc(Nc3ccc(F)cc3)n2)cc1	none
O=c1[nH]cc(O)c(=O)[nH]1	none

Assay outcomes (PubChem)
